Measured values as given in the supplement of paper PMC10037445.
In all, about 2,900 compounds were measured (“NF-kB SEAP reporter activity, fold change vs agonist alone”: median about 0.99, highest 2% from about 2.6 on). The list comes from a sample in which the highest values are over-represented; it also holds similar structures and randomly drawn compounds.

Tests used:
RAW-Dual [1] = assay: NF-kB SEAP reporter activity, fold change vs agonist alone; higher = enhanced NF-kB activity
Summary of the method: (§1)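 After 50 nL of library stock was delivered by pin tool to RAW-Dual macrophages (50,000 cells/well, DMEM, 384-well plates), a PRR agonist was added 1 h later and the plates were kept at 37 °C, 5% CO2. Twenty hours later, IRF was read from supernatant by QuantiLuc luminescence and NF-κB by QuantiBlue absorbance at 620 nm. Reporter activity is stated as fold change over agonist-alone wells. Wells with IncuCyte confluency under 70% of agonist controls in both mask sets were counted as cytotoxic.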

RAW-Dual [2] = assay: NF-kB SEAP reporter activity, fold change vs agonist alone; cytotoxicity flag (confluency mask): cytotoxic (confluency <70% of control); higher = enhanced NF-kB activity
Summary of the method: as §1

RAW-Dual [3] = assay: NF-kB SEAP reporter activity, fold change vs agonist alone; cytotoxicity flag (confluency mask): not cytotoxic; higher = enhanced NF-kB activity
Summary of the method: as §1

[4] = library stock concentration (final ~1000-fold dilution): 10 mM, cytotoxicity flag (confluency mask): not cytotoxic, agonist: Imiquimod (TLR7) […]
[5] = library stock concentration (final ~1000-fold dilution): 10 mM, cytotoxicity flag (confluency mask): not cytotoxic, agonist: MPLA (TLR4) […]
[6] = library stock concentration (final ~1000-fold dilution): 10 mM, cytotoxicity flag (confluency mask): cytotoxic (confluency <70% of control), agonist: Imiquimod (TLR7) […]
[7] = library stock concentration (final ~1000-fold dilution): 10 mM, cytotoxicity flag (confluency mask): cytotoxic (confluency <70% of control), agonist: MPLA (TLR4) […]
[8] = agonist: ODN 1826 (TLR9) 0.5 ug/mL
[9] = agonist: Pam2CSK4 (TLR2/6) 0.1 ug/mL
[10] = agonist: Pam3CSK4 (TLR2/1) 0.1 ug/mL

COc1cc(OC)cc(-c2cc3cnc(N)nc3nc2NC(=O)NC(C)(C)C)c1
NF-kB SEAP reporter activity (RAW-Dual [1]; [4]): 0.989 | NF-kB SEAP reporter activity (RAW-Dual [1]; [5]): 1.1

CCN(CC)CCCCNc1ncc2cc(-c3cc(OC)cc(OC)c3)c(NC(=O)NC(C)(C)C)nc2n1
NF-kB SEAP reporter activity (RAW-Dual [1]; [6]): 2.8 | NF-kB SEAP reporter activity (RAW-Dual [1]; [7]): 2.71

CCN(CC)CCCCNc1ncc2cc(-c3cc(OC)cc(OC)c3)c(NC(=O)NC(C)(C)C)nc2n1 (library stock concentration (final ~1000-fold dilution): 10 mM)
NF-kB SEAP reporter activity (RAW-Dual [2]; agonist: LPS (TLR4) 0.1 ug/mL): 0.324 | NF-kB SEAP reporter activity (RAW-Dual [2]; [8]): 0.891 | NF-kB SEAP reporter activity (RAW-Dual [2]; [9]): 1.72 | NF-kB SEAP reporter activity (RAW-Dual [2]; [10]): 1.56

O=C(c1cccc(Br)c1)N1CCC(N2CCCC2)CC1
NF-kB SEAP reporter activity (RAW-Dual [1]; [5]): 1.09

O=C(c1cccc(Br)c1)N1CCC(N2CCCC2)CC1 (library stock concentration (final ~1000-fold dilution): 10 mM)
NF-kB SEAP reporter activity (RAW-Dual [3]; agonist: LPS (TLR4) 0.1 ug/mL): 1.39 | NF-kB SEAP reporter activity (RAW-Dual [3]; [8]): 0.951 | NF-kB SEAP reporter activity (RAW-Dual [3]; [9]): 1.16 | NF-kB SEAP reporter activity (RAW-Dual [3]; [10]): 0.966

O=C(NC1(c2ccccc2)CC1)c1c(CN2CCC(N3CCCCC3)CC2)c(-c2cccc(C(F)(F)F)c2)nc2cc(Br)ccc12 (library stock concentration (final ~1000-fold dilution): 10 mM)
NF-kB SEAP reporter activity (RAW-Dual [2]; agonist: LPS (TLR4) 0.1 ug/mL): 2.58 | NF-kB SEAP reporter activity (RAW-Dual [2]; [8]): 0.897 | NF-kB SEAP reporter activity (RAW-Dual [2]; [9]): 0.896 | NF-kB SEAP reporter activity (RAW-Dual [2]; [10]): 1.27

O=C(NC1(c2ccccc2)CC1)c1c(CN2CCC(N3CCCCC3)CC2)c(-c2cccc(C(F)(F)F)c2)nc2cc(Br)ccc12
NF-kB SEAP reporter activity (RAW-Dual [1]; [6]): 0.916 | NF-kB SEAP reporter activity (RAW-Dual [1]; [7]): 1.03

CN1C(=O)C(NC(=O)c2n[nH]c(Cc3ccccc3)n2)COc2ccccc21 (stereo not drawn)
NF-kB SEAP reporter activity (RAW-Dual [1]; [4]): 1.3 | NF-kB SEAP reporter activity (RAW-Dual [1]; [5]): 0.971

CN1C(=O)C(NC(=O)c2n[nH]c(Cc3ccccc3)n2)COc2ccccc21 (stereo not drawn) (library stock concentration (final ~1000-fold dilution): 10 mM)
NF-kB SEAP reporter activity (RAW-Dual [3]; agonist: LPS (TLR4) 0.1 ug/mL): 1.01 | NF-kB SEAP reporter activity (RAW-Dual [3]; [8]): 1.59 | NF-kB SEAP reporter activity (RAW-Dual [3]; [9]): 1.01 | NF-kB SEAP reporter activity (RAW-Dual [3]; [10]): 1.15

CN(C/C=C/C#CC(C)(C)C)Cc1cccc2ccccc12.Cl (library stock concentration (final ~1000-fold dilution): 10 mM)
NF-kB SEAP reporter activity (RAW-Dual [3]; agonist: LPS (TLR4) 0.1 ug/mL): 3.51 | NF-kB SEAP reporter activity (RAW-Dual [3]; [8]): 0.849 | NF-kB SEAP reporter activity (RAW-Dual [3]; [9]): 0.948 | NF-kB SEAP reporter activity (RAW-Dual [3]; [10]): 1.3

CN(C/C=C/C#CC(C)(C)C)Cc1cccc2ccccc12.Cl
NF-kB SEAP reporter activity (RAW-Dual [1]; [4]): 1.56 | NF-kB SEAP reporter activity (RAW-Dual [1]; [5]): 2.08

CN(C/C=C/C#CC(C)(C)C)Cc1cccc2ccccc12 (library stock concentration (final ~1000-fold dilution): 10 mM)
NF-kB SEAP reporter activity (RAW-Dual [3]; agonist: LPS (TLR4) 0.1 ug/mL): 4.26 | NF-kB SEAP reporter activity (RAW-Dual [3]; [8]): 0.849 | NF-kB SEAP reporter activity (RAW-Dual [3]; [9]): 0.95 | NF-kB SEAP reporter activity (RAW-Dual [3]; [10]): 1.44

CN(C/C=C/C#CC(C)(C)C)Cc1cccc2ccccc12
NF-kB SEAP reporter activity (RAW-Dual [1]; [4]): 1.6 | NF-kB SEAP reporter activity (RAW-Dual [1]; [5]): 2.02

COc1cc2c(cc1OC)CN(C(=O)/C=C/c1c(-c3ccccc3)n(C)c3ncccc13)CC2.Cl
NF-kB SEAP reporter activity (RAW-Dual [1]; [4]): 1 | NF-kB SEAP reporter activity (RAW-Dual [1]; [5]): 1.02

COc1cc2c(cc1OC)CN(C(=O)/C=C/c1c(-c3ccccc3)n(C)c3ncccc13)CC2.Cl (library stock concentration (final ~1000-fold dilution): 10 mM)
NF-kB SEAP reporter activity (RAW-Dual [3]; agonist: LPS (TLR4) 0.1 ug/mL): 1.15 | NF-kB SEAP reporter activity (RAW-Dual [3]; [8]): 1.14 | NF-kB SEAP reporter activity (RAW-Dual [3]; [9]): 1.15 | NF-kB SEAP reporter activity (RAW-Dual [3]; [10]): 1.18

CNC1CN(c2ccc3c(=O)c(C(=O)O)cn(-c4nccs4)c3n2)CC1OC.Cl (stereo not drawn) (library stock concentration (final ~1000-fold dilution): 2 mM)
NF-kB SEAP reporter activity (RAW-Dual [3]; agonist: LPS (TLR4) 0.1 ug/mL): 1.11 | NF-kB SEAP reporter activity (RAW-Dual [3]; [8]): 1.56 | NF-kB SEAP reporter activity (RAW-Dual [3]; [9]): 1.32 | NF-kB SEAP reporter activity (RAW-Dual [3]; [10]): 1.18

CNC1CN(c2ccc3c(=O)c(C(=O)O)cn(-c4nccs4)c3n2)CC1OC.Cl (stereo not drawn)
NF-kB SEAP reporter activity (RAW-Dual [1]; library stock concentration (final ~1000-fold dilution): 2 mM, cytotoxicity flag (confluency mask): not cytotoxic, agonist: Imiquimod (TLR7) […]): 1.12 | NF-kB SEAP reporter activity (RAW-Dual [1]; library stock concentration (final ~1000-fold dilution): 2 mM, cytotoxicity flag (confluency mask): not cytotoxic, agonist: MPLA (TLR4) […]): 0.968

Br.CN(C)CCCC1(c2ccc(F)cc2)OCc2cc(C#N)ccc21 (stereo not drawn)
NF-kB SEAP reporter activity (RAW-Dual [1]; [5]): 1.01

Br.CN(C)CCCC1(c2ccc(F)cc2)OCc2cc(C#N)ccc21 (stereo not drawn) (library stock concentration (final ~1000-fold dilution): 10 mM)
NF-kB SEAP reporter activity (RAW-Dual [3]; agonist: LPS (TLR4) 0.1 ug/mL): 1.15 | NF-kB SEAP reporter activity (RAW-Dual [3]; [8]): 0.889 | NF-kB SEAP reporter activity (RAW-Dual [3]; [9]): 0.786 | NF-kB SEAP reporter activity (RAW-Dual [3]; [10]): 0.857

CCOc1cc(C(CS(C)(=O)=O)N2C(=O)c3cccc(NC(C)=O)c3C2=O)ccc1OC (stereo not drawn) (library stock concentration (final ~1000-fold dilution): 10 mM)
NF-kB SEAP reporter activity (RAW-Dual [3]; agonist: LPS (TLR4) 0.1 ug/mL): 1.59 | NF-kB SEAP reporter activity (RAW-Dual [3]; [8]): 1.87 | NF-kB SEAP reporter activity (RAW-Dual [3]; [9]): 1.47 | NF-kB SEAP reporter activity (RAW-Dual [3]; [10]): 1.72

CCOc1cc(C(CS(C)(=O)=O)N2C(=O)c3cccc(NC(C)=O)c3C2=O)ccc1OC (stereo not drawn)
NF-kB SEAP reporter activity (RAW-Dual [1]; [4]): 1.12 | NF-kB SEAP reporter activity (RAW-Dual [1]; [5]): 1.26

N=C(N)NCCCC(N)C(=O)NCC(=O)NC(CC(=O)O)C(=O)O (stereo not drawn) (library stock concentration (final ~1000-fold dilution): 10 mM water)
NF-kB SEAP reporter activity (RAW-Dual [3]; agonist: LPS (TLR4) 0.1 ug/mL): 1.41 | NF-kB SEAP reporter activity (RAW-Dual [3]; [8]): 1.14 | NF-kB SEAP reporter activity (RAW-Dual [3]; [9]): 1.2 | NF-kB SEAP reporter activity (RAW-Dual [3]; [10]): 0.993

N=C(N)NCCCC(N)C(=O)NCC(=O)NC(CC(=O)O)C(=O)O (stereo not drawn)
NF-kB SEAP reporter activity (RAW-Dual [1]; library stock concentration (final ~1000-fold dilution): 10 mM water, cytotoxicity flag (confluency mask): not cytotoxic, agonist: Imiquimod (TLR7) […]): 0.924 | NF-kB SEAP reporter activity (RAW-Dual [1]; library stock concentration (final ~1000-fold dilution): 10 mM water, cytotoxicity flag (confluency mask): not cytotoxic, agonist: MPLA (TLR4) […]): 1.06

[O-][n+]1cccc(-c2nc3c(Cl)cccc3cc2C(Nc2ncnc3cccnc23)C(F)(F)F)c1 (stereo not drawn) (library stock concentration (final ~1000-fold dilution): 10 mM)
NF-kB SEAP reporter activity (RAW-Dual [3]; agonist: LPS (TLR4) 0.1 ug/mL): 2.33 | NF-kB SEAP reporter activity (RAW-Dual [3]; [8]): 1.3 | NF-kB SEAP reporter activity (RAW-Dual [3]; [9]): 0.992 | NF-kB SEAP reporter activity (RAW-Dual [3]; [10]): 1.38

[O-][n+]1cccc(-c2nc3c(Cl)cccc3cc2C(Nc2ncnc3cccnc23)C(F)(F)F)c1 (stereo not drawn)
NF-kB SEAP reporter activity (RAW-Dual [1]; [4]): 0.648 | NF-kB SEAP reporter activity (RAW-Dual [1]; [5]): 1.56

CC(C)=CC(C)C[C@](C)(O[C@@H]1O[C@H](CO)[C@@H](O)[C@H](O)[C@H]1O)[C@H]1CC[C@]2(C)C3CCC4C(C)(C)C(O[C@@H]5O[C@H](CO)[C@@H](O)[C@H](O)[C@H]5O[C@@H]5O[C@H](CO)[C@@H](O)[C@H](O)[C@H]5O)CC[C@]4(C)C3C[C@H](O)[C@@H]12 (stereo partly drawn) (library stock concentration (final ~1000-fold dilution): 10 mM)
NF-kB SEAP reporter activity (RAW-Dual [3]; agonist: LPS (TLR4) 0.1 ug/mL): 1.18 | NF-kB SEAP reporter activity (RAW-Dual [3]; [8]): 1.06 | NF-kB SEAP reporter activity (RAW-Dual [3]; [9]): 1.04 | NF-kB SEAP reporter activity (RAW-Dual [3]; [10]): 1.04

CC(C)=CC(C)C[C@](C)(O[C@@H]1O[C@H](CO)[C@@H](O)[C@H](O)[C@H]1O)[C@H]1CC[C@]2(C)C3CCC4C(C)(C)C(O[C@@H]5O[C@H](CO)[C@@H](O)[C@H](O)[C@H]5O[C@@H]5O[C@H](CO)[C@@H](O)[C@H](O)[C@H]5O)CC[C@]4(C)C3C[C@H](O)[C@@H]12 (stereo partly drawn)
NF-kB SEAP reporter activity (RAW-Dual [1]; [4]): 0.936 | NF-kB SEAP reporter activity (RAW-Dual [1]; [5]): 1.05
